TAG inh: inhibitors of triacylglycerol accumulation. H9c2 cells, Nile Red lipid (TAG) fluorescence; cells loaded with 200 µM oleic acid. inhibition, % at 12.5 µM. 0.66% of 230,000 active. AID 651582;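 active means pattern-corrected inhibition of lipid staining of at least 50% with the nuclear-stain viability signal not falling by more than 50%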;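 further: 0% = DMSO wells and 100% = triacsin C control wells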
H9c2 protect: protects H9c2 cardiomyocytes from peroxide injury | H2O2 injury protection, ATPLite, 2 h | protection from H2O2 cell death, % at 20 µM | 0.63% of 360,000 active | AID 588492;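 active means compounds giving at least 50% protection of heart cells from peroxide-induced death in the single-dose screen, raw or plate-pattern-corrected value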;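 further: 0% = DMSO wells with peroxide and 100% = DMSO wells without peroxide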
CRFR2-BP antag: blocks CRF-induced signaling of the CRF-BP/CRF-R2 complex | HEK293 CRF-R2/CRF-BP, CRF-induced calcium fluorescence | inhibition, % at 11.8 µM | 0.59% of 350,000 active;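 active means inhibition of the ligand-induced calcium signal above about 50% at the single tested concentration, limit read from the data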
CRFR2-BP ag: agonists of human CRF-binding protein/CRF-R2 receptor complex. HEK293 CRF-R2/CRF-BP, calcium dye fluorescence (FLIPR); percent of saturating CRF peptide response. activation, % at 13.2 µM. 0.46% of 350,000 active. AID 588473;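 active means activation of at least 50%, plus an integration ratio under a set limit after plate pattern correction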;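 further: plate controls were neutral control wells without compound for no effect and CRF at EC100 for full effect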
SKN-1 inh: C. elegans SKN-1 inhibition. 0.49% of 360,000 active. inhibition, % at 21.8 µM. C. elegans VP596 Pgst-4::GFP/RFP ratio, acrylamide-induced, 24 h;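 active means interference check ratio from 0.5 to 1.5 plus GFP to RFP signal ratio inhibition reaching or exceeding a fixed threshold, cut at about 30% in these data, passing the limit was not always enough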
hiPSC survival: hiPSC single-cell survival enhancement | 0.044% of 360,000 active | AID 602274 | ATPlite luminescence; 100% = ROCK inhibitor wells, 0% = DMSO | survival enhancement, % at 20 µM; in the data active means survival enhancement above about 18%;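 further: cells exposed to compounds for 16 hours before the ATP read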
Starred values were filed as active, the others as inactive; x = no result given. Shown are actives, neighbours in structure and some others; about 2.5% of the full set was active somewhere.

SMILES | TAG inh | H9c2 protect | CRFR2-BP antag | CRFR2-BP ag | SKN-1 inh | hiPSC survival
CC(C)[C@H](NC(=O)[C@@H]1Cc2c([nH]c3ccccc23)C2c3ccccc3C(=O)N21)C(=O)N1CCC[C@@H]1C(=O)O (stereo partly specified) | x | 2 | 5 | -1 | 9 | -2
CCC(CC)C(=O)c1c[nH]c(C(=O)N2CCN(c3ccccc3F)CC2)c1 | 1 | 7 | 14 | 5 | 8 | -1
Cc1ccc(C)c(-n2c3nc(=O)[nH]c(=O)c-3cc3cc([N+](=O)[O-])ccc32)c1 | x | 0 | -130 | 61* | -3 | -4
CN1CC=C2C(C#N)=C(N)C(C#N)(C#N)C(c3ccsc3)C2C1 (stereo unspecified) | -11 | 1 | -15 | 32 | 19 | -2
CN(C(=O)c1ccc(Cl)cc1)c1ccc(OCC(=O)Nc2cc(C(=O)O)ccc2Cl)cc1 | x | x | -5 | 0 | x | x
CCN(C(=O)COC(=O)CCC1CCCC1)c1c(N)n(Cc2ccccc2)c(=O)[nH]c1=O | 0 | -3 | 5 | 1 | -1 | 0
COc1ccc(C(=O)N/N=C/c2sc3ccccc3c2O)cc1 | x | 23 | -73 | 50* | 7 | -1
O=[N+]([O-])c1ccc(C2=NN(c3ccccc3)C(c3ccco3)C2)cc1 (stereo unspecified) | -430 | -6 | -92 | 105* | 30 | 0
O=C(NC(=S)NCCc1ccccn1)c1ccco1 | 3 | 7 | 53* | 15 | 12 | 4
COc1cc(OC)cc(C(=O)N/N=C/c2ccc(OC)c(COc3ccc(F)cc3)c2)c1 | 15 | 4 | -45 | 62* | 14 | -4
O=C(CCc1nc2ccccc2c(=O)[nH]1)NCc1ccco1 | 1 | 76* | -5 | -1 | 8 | 5
CCOC(=O)C1CCCN(S(=O)(=O)c2cc(Br)cc3c2N(C(C)=O)CC3)C1 (stereo unspecified) | x | 11 | -7 | 0 | 8 | 0
CC(C)(C)N(Cc1ccc2c(c1)OCO2)C(=O)/C=C\S(=O)c1ccccc1 (stereo unspecified) | 83* | 0 | -14 | -4 | 15 | -3
CC(C)(C)S(=O)N1Cc2cc(C(=O)NCC(F)(F)F)nc(-c3cccc(-c4cccc(F)c4)c3)c2[C@H]1CCO (stereo partly specified) | x | 8 | x | x | 9 | 2
CCCCNC(=O)C[C@@H]1C[C@@]2(C(=O)OCC)CCC=C2N(CCC2=CCCCC2)C1=O | x | x | x | x | -7 | 0
COc1ccc(CNC(=O)Nc2nc(C(N)c3ccccc3)cs2)cc1 (stereo unspecified) | -3 | 24 | x | x | -3 | 2
COc1ccc(C(=O)Nc2cc(C)nn2-c2nc3ccccc3[nH]2)c(OC)c1 | 44 | 63* | -13 | 1 | 5 | 0
COc1cc(/C=C/C(=O)Nc2ccc(S(=O)(=O)Nc3ncccn3)cc2)ccc1OCC#N | 3 | -3 | 7 | -1 | 27 | 2
CCOC(=O)N1CCc2c(sc(NC(=O)CN3CCOCC3)c2C(=O)Nc2ccccc2)C1 | 11 | 50* | -13 | 0 | 4 | 0
CC(C)N(C(=O)[C@H]1C[C@H](CC(=O)NCCC2=CCCCC2)C(=O)N2CCc3c([nH]c4ccc(Cl)cc34)[C@]12C)C(C)C | 33 | -8 | 65* | -3 | -24 | 0
CN1CCN(C(=O)c2cc3ccccc3cc2O)CC1 | 14 | 2 | -5 | 1 | 1 | 0
Cc1cc2c(=Cc3ccc(N(C)C)cc3)c3ccccc3n2[n+]1C | -22 | -21 | 108* | -1 | 72 | -4
CC(C)Nc1nc(-c2ccccc2)nc(-n2ccnc2)n1 | 8 | 12 | 8 | 1 | 22 | -1
COc1ccc(C(C)NC(=O)c2ccccc2)cc1 (stereo unspecified) | x | 3 | -2 | 0 | 3 | 2
Cc1cc(SCC(=O)N/N=C/c2ccc(O)c(O)c2)c(C)cc1Br | 5 | 54* | 0 | -1 | 0 | 1
SMILES | TAG inh | H9c2 protect | CRFR2-BP antag | CRFR2-BP ag | SKN-1 inh | hiPSC survival
COc1ccc(/C=C2\SC(=S)N(CC(=O)Nc3nnc(C)s3)C2=O)cc1 | -7 | 6 | -45 | -2 | -9 | 0
Oc1ccc(Cl)cc1Nc1nc(NCC2CCCO2)c2ccccc2n1 (stereo unspecified) | 18 | -7 | -10 | 0 | -11 | 1
Cc1ccc(/C=C2/SC(=S)N(c3ccc(S(=O)(=O)Nc4nccs4)cc3)C2=O)cc1 | 2 | -15 | 59* | -1 | -24 | 0
Nc1nnc(SCC(=O)N2CCN(c3ccccc3)CC2)n1-c1ccccc1 | 12 | -3 | 22 | -2 | 2 | 1
O=C(c1cccc(S(=O)(=O)N2CCOCC2)c1)N1CCCC(C(F)(F)F)C1 (stereo unspecified) | -20 | 4 | 7 | 0 | 16 | 1
O=C(NC1CS(=O)(=O)CC1NCc1ccccc1)c1ccccc1 (stereo unspecified) | -13 | -1 | -1 | 1 | 37* | -1
